Data taken from PubChem BioAssay (NCI).
This is part of a sample that, as a whole, favours compounds with a hit. Of some 83,000 tested, about 20% had one in any assay.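 Results are percent growth after 48 hours of single-concentration exposure. 100 means growth as in untreated cells, lower positive values show inhibition; negative values down to -100 show cell death.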 Values without a mark were called inactive. The source made the active and inactive calls. Rule for the calls: active = growth percent below 10; inactive = the rest.

Legend:
Test in all cases: NCI-60 one-dose screen, 48 h (100 = growth as untreated, 0 = no growth, -100 = all killed)
[1] = test system: HT29 colon; details: 10 µM unless noted
[2] = test system: SNB-19 CNS; details: 10 µM unless noted
[3] = test system: U251 CNS; details: 10 µM unless noted
[4] = test system: PC-3 prostate; details: 10 µM unless noted
[5] = test system: SK-MEL-5 melanoma; details: 10 µM unless noted
[6] = test system: LOX IMVI melanoma; details: 10 µM
[7] = test system: SK-MEL-28 melanoma; details: 10 µM unless noted
[8] = test system: SK-MEL-2 melanoma; details: 10 µM unless noted
[9] = test system: EKVX NSCLC; details: 10 µM unless noted
[10] = test system: SN12C renal; details: 10 µM unless noted
[11] = test system: UO-31 renal; details: 10 µM unless noted
[12] = test system: TK-10 renal; details: 10 µM unless noted
[13] = test system: ACHN renal; details: 10 µM unless noted
[14] = test system: CAKI-1 renal; details: 10 µM unless noted
[15] = test system: A498 renal; details: 10 µM unless noted
[16] = test system: CCRF-CEM leukemia; details: 10 µM unless noted
[17] = test system: MOLT-4 leukemia; details: 10 µM unless noted
[18] = test system: SNB-75 CNS; details: 10 µM unless noted
[19] = test system: UACC-62 melanoma; details: 10 µM unless noted

Structure (SMILES) | growth [1] | growth [2] | growth [3] | growth [4] | growth [5] | growth [6] | growth [7] | growth [8] | growth [9] | growth [10] | growth [11] | growth [12] | growth [13] | growth [14] | growth [15] | growth [16] | growth [17] | growth [18] | growth [19]
Cn1cc(-c2cc3nc(-c4cn(C)c5ncccc45)cc(N)n3n2)c2ccccc21 | -6.2% (active) | 37.7% | -8.69% (active) | 27.2% | -69.3% (active) | -56.8% (active) | -22.5% (active) | 15.2% | 43.7% | -38.2% (active) | 8.84% (active) | 80.3% | -73.3% (active) | -23.2% (active) | -2.42% (active) | 0.438% (active) | -21.3% (active) |  | 
O=C(/C=C/c1ccc(-c2ccccc2)cc1)c1nc2ccccc2n1Cc1ccc(Br)cc1 | 41.6% | 57.8% | 27.4% | 48.2% | 72.2% |  | 58.5% |  | 52.3% | 77.2% | 46.3% | 35.3% | 32.7% | 50.4% | 104% | 11.1% | -14.4% (active) | 56.8% | 50.2%
Cc1ncsc1-c1ccc(CNC(=O)[C@@H]2C[C@@H](O)CN2C(=O)[C@@H](NC(=O)C2(F)CC2)C(C)(C)C)c(OCCOCCOCCOCCOc2nc(Nc3cc(S(C)(=O)=O)ccc3N[C@@H](c3cccc4c3OC(F)(F)O4)c3ncccc3Cl)nc(N3CCNCC3)n2)c1 | 88.1% |  | 65.8% | 71.7% | 65.4% |  | 89.2% | 112% | 80.8% | 80.9% | 98.5% | 109% | 98.9% | 101% | 116% | -9.39% (active) | -5.45% (active) | 63.2% | 84.8%
Cc1ccc([C@H]2C(C(=O)c3ccc(Cl)cc3)C3(N[C@@H]2c2ccccc2)C(=O)Nc2ccc(Br)cc23)cc1 (some centres undefined) | 7.2% (active) | 66.5% | 47.9% | 16.7% | 88% | 35.9% |  | 60.2% | 65.3% | 4.02% (active) | 38.6% | 91.6% | 47% | 44% | 101% | 68.7% | 8.72% (active) |  | 45.9%
CCCCOc1ccc(NC(=O)c2sc3nc(C)ccc3c2N)cc1 | 40.2% | 0.979% (active) | 0.73% (active) | 36.8% | 3.73% (active) |  |  | 49.2% | 6.14% (active) | 21.1% | 1.84% (active) | -20.1% (active) | -19.3% (active) | 26.5% | 37.1% | 42% | 48% | -17.3% (active) | 40%
CCCCCCCS(=O)(=O)N1CCCC(C(=O)Nc2nc3ccc(NC(=O)c4ccc(F)c(OC)c4F)cc3s2)C1 (centres undefined) | 60.2% | 31.9% | 38.6% | 40.3% | 55% | 34% | 74.2% | 58.9% | 55.7% | 51.3% | 67.9% | 85.9% | 53% | 59% | 89.4% | 50.2% | 59.7% | 64.7% | 52.6%
Nc1nnc(-c2c[nH]c3ccc(Br)cc23)c(-c2c[nH]c3ncc(Br)cc23)n1 | 43.6% | 47% | 41.8% | 29.1% | 44.2% | 31.8% | 37.5% | -33.2% (active) | 46.6% | 46.5% | 42.1% | 33.1% | 29.6% | 21% | 17.6% | 13.4% | 2.51% (active) | 50.2% | 25.3%
COc1ccc(-c2nc3cc(C)ccc3n2CC(=O)N=Nc2c(O)[nH]c3ccccc23)cc1 | -28.2% (active) | 19.1% | 5.59% (active) | 8.89% (active) | -93% (active) | -63.5% (active) | -57.5% (active) | 58% | 46% | -91.7% (active) | 53.7% |  | -12.5% (active) | 53.3% | 102% | 79.1% | 13.2% |  | 
O=C(NN1C(=O)/C(=C/C=C/c2ccc([N+](=O)[O-])o2)SC1=S)c1ccccc1O | -72.2% (active) | -96.1% (active) | -99.5% (active) | -6.66% (active) | -100% (active) | -91.6% (active) | -94.6% (active) | -86.9% (active) | -94.1% (active) | -98.2% (active) | -99.5% (active) | -87.6% (active) | -100% (active) | -100% (active) | -61.2% (active) | 5.02% (active) | 6.95% (active) | -61.8% (active) | -93.7% (active)
CCCCc1c(Nn2cnnn2)no[n+]1[O-] | 59.5% | 72.3% | 51.3% | 58.1% | 80.6% |  | 73% | 80.1% | 54.2% | 42.4% | 28.4% | 96.5% | 54.9% | 39.5% | 79.2% | 31.6% | 23% | 48.9% | 52.4%
Cc1sc(C(NC(=O)OCCn2c([N+](=O)[O-])cnc2C)C(F)(F)Cl)nc1-c1ccc(OC(F)(F)F)cc1 (centres undefined) | -83.4% (active) |  | -85.7% (active) | -65.1% (active) | -99.5% (active) | -98.3% (active) | -92.2% (active) | -90.7% (active) | -98% (active) |  | -95.5% (active) | -91.7% (active) | -98.5% (active) | -76.6% (active) | -89.7% (active) | -17.4% (active) | 2.22% (active) | -32.9% (active) | -96.1% (active)
O=C(NNc1nc2cc(F)ccc2n2c(C(=O)N3CCN(C4CC4)CC3)ccc12)c1ncccn1 | 39% | 30.7% | 16.8% | 49% |  | 13.7% | 30.8% | 57% | 22.8% | 27% | 14.8% |  | 12.2% | 17.7% | 75.9% | 13.4% |  | 73.3% | 9.28% (active)
